For 10 compounds, Potency results are on record in PubChem BioAssay (Tox21).

The nature of test [1]: Nuclear factor erythroid 2-related factor 2/antioxidant responsive element (Nrf2/ARE) small molecule agonists: luciferase reporter gene qHTS assay in human keratinocytes (AID 1919969). Note: nearly all actives have a fitted effect of over 35% in size. Note: potency is the fitted concentration of half-maximal effect.
In test [2] the target is Gonadotropin-releasing hormone receptor (Homo sapiens) (UniProt P30968). Description: Human gonadotropin-releasing hormone receptor (GnRHR) small molecule agonists, calcium flux assay in GnRHR-HEK293 cells (AID 1920063). Note: nearly all actives have a fitted effect of over 35% in size. An outline of the steps: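 HEK293 cells stably expressing human GnRHR were dye-loaded for 1 h at 37 C. Compound was added in agonist mode and fluorescence (Ex/Em 480/540) recorded kinetically for 3 min. Fifteen concentrations, triplicates.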

Test [3] concerns the target KiSS-1 receptor (Homo sapiens) (UniProt Q969F8). Description: Human kisspeptin (KISS1R) small molecule agonists, calcium flux assay in KISS1R-HEK293 cells (AID 1920064; active = well fitted activation curve with a large enough effect in the repeat runs). Summed up:
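HEK293 cells stably expressing human KISS1R were loaded with calcium dye for 1 h at 37 C, then given compound; fluorescence (Ex/Em 480/540) was read kinetically for 3 min. Fifteen concentrations, triplicate.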

Test [4] can be described thus: G protein-coupled receptor (GPCR) small molecule agonists, calcium flux assay: HEK293 wild type cell line counter screen (AID 1920065). Summed up:
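Wild-type HEK293 cells plated 18 h, loaded with calcium dye 1 h at 37 C, then compounds added in agonist mode (ATP as positive control). Kinetic fluorescence Ex/Em 480/540 recorded 3 min at 1 sec intervals; 15 concentrations, triplicate.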

The nature of test [5]: p53 small molecule agonists, cell-based qHTS assay with rat liver microsomes: qHTS cell viability counter screen (AID 1963580). Note: nearly all actives have a fitted effect of over 45% in size. An outline of the steps: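 Intracellular ATP, by CellTiter-Glo luminescence, defines viability. HCT-116 p53RE-bla cells, 4,000 per well, were compound-treated in the presence of rat liver microsomes and NADPH for 16 h at 37 C.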
Test [6] in a line: p53 small molecule agonists, cell-based qHTS assay: qHTS cell viability counter screen (AID 1963581). Note: nearly all actives have a fitted effect of over 45% in size. Summed up: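 p53RE-bla HCT-116 cells, compounds added 5 h after plating and incubated 16 h at 37 C. Cytotoxicity measured in the same wells as intracellular ATP by CellTiter-Glo luminescence after 30 min at room temperature.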
The target in test [7] is 5-hydroxytryptamine receptor 2A (Homo sapiens) (UniProt P28223). The test is described as follows: 5-hydroxytryptamine receptor 2A (HTR2A) small molecule agonists, cell-based qHTS assay (AID 1963587). Note: nearly all actives have a fitted effect of over 30% in size. Note: potency is the fitted concentration of half-maximal effect. Summed up:
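Kinetic calcium-flux fluorescence (2 min, 1 sec intervals) after compound addition in agonist mode. HTR2A-CHO cells were cultured 18 h, then dye-loaded 1 h at 37 C.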

The target in test [8] is Muscarinic acetylcholine receptor M1 (Homo sapiens) (UniProt P11229). Description: Cholinergic receptor muscarinic 1 (CHRM1) small molecule antagonists, cell-based qHTS assay (AID 1963588). Note: nearly all actives have a fitted effect of over 40% in size. Note: potency is the fitted concentration of half-maximal effect. An outline of the steps:
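CHRM1-CHO calcium-flux assay, antagonist mode. Cells were seeded 18 h, dye-loaded 1 h at 37 C and given compound for 5 min at RT, then acetylcholine was added at 50nM. FDSS fluorescence was read 3 min; 15 concentrations, three runs.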

For test [9] the target is unchanged. Description: Cholinergic receptor muscarinic 1 (CHRM1) small molecule agonists, cell-based qHTS assay (AID 1963589). Note: nearly all actives have a fitted effect of over 35% in size. Summed up:
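CHO cells stably expressing human CHRM1 were loaded with calcium dye for 1 h at 37 C, then compound was added in agonist mode. Intracellular calcium fluorescence was followed kinetically at 1 s intervals. Fifteen concentrations were tested in three independent runs.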

The nature of test [10]: cAMP Responsive Elements (CRE) small molecule antagonists, cell-based qHTS assay (AID 1963591; active = well fitted inhibition curve with a large enough effect in the signal ratio in the repeat runs, not every such curve was filed as active; the % refers to the signal ratio). Summed up: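 CRE-bla HEK293T cells plated 18 h, then given compound plus NKH477 at 0.25 uM final for 3 h at 37C. Beta-lactamase reporter read with LiveBLAzer B/G FRET substrate after 2 h at room temperature.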
Test [11] deals with Beta-2 adrenergic receptor (Homo sapiens) (UniProt P07550). Description: Adrenergic beta2 receptor (ADRB2) small molecule antagonists, cell-based qHTS assay (AID 1963592). Note: series mostly up to about 92 µM; nearly all actives have a fitted effect of over 50% in size. Summed up:
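Cells (CHO, stable ADRB2 overexpression) incubated 18-20hr at 37C; compounds added from DMSO; agonist mix (1nM isoproterenol, 100uM IBMX, 25uM Ro-20-1724) added; 0.5hr RT; d2-cAMP and anti-cAMP-cryptate added; 1hr RT; 665/615 nm read.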

Test [12] concerns the target D(2) dopamine receptor (Homo sapiens) (UniProt P14416). The test is described as follows: Dopamine D2 receptor (DRD2) small molecule agonists, cell-based qHTS assay (AID 1963594). Note: nearly all actives have a fitted effect of over 35% in size. Summed up:
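cAMP accumulation in DRD2-HEK293 cells measured by HTRF after 1 h detection; compounds added 10 min before NKH477 (200nM […]) forskolin-analogue stimulation, 30 min at room temperature, with Ro20-1724 present at 0.1 mM final.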

For test [13] the target is unchanged. The test is described as follows: Dopamine D2 receptor (DRD2) small molecule antagonists, cell-based qHTS assay (AID 1963595; active = well fitted inhibition curve with a large enough effect in the signal ratio in the repeat runs, with a control signal flat; the % refers to the signal ratio). Summed up: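 HEK293 cells stably expressing DRD2, preincubated with 0.1 mM Ro20-1724 and compounds 10 min, were stimulated with 200 nM NKH477 plus 12 nM quinpirole for 30 min at room temperature; cAMP measured by HTRF (665/620 nm).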

Test [14] is described as follows: p53 small molecule agonists, cell-based qHTS assay with rat liver microsomes (AID 1963578). An outline of the steps: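 Metabolic activation is supplied by rat liver microsomes with NADPH (each 0.5 mg/mL final). p53RE-bla cells incubate with compound 16 h at 37 C; reporter activity is measured by LiveBLAzer fluorescence.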
The nature of test [15]: p53 small molecule agonists, cell-based qHTS assay with human liver microsomes: qHTS cell viability counter screen (AID 1963579). Note: nearly all actives have a fitted effect of over 45% in size. Summed up: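 After the 460/530 nm beta-lactamase read, CellTiter-Glo was added to the same wells and luminescence measured after 30 min at room temperature, giving viability of p53RE-bla cells treated 16 h with compounds plus microsomes and NADPH.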

Test [16] has as its target Beta-2 adrenergic receptor (Homo sapiens) (UniProt P07550). Description: Adrenergic beta2 receptor (ADRB2) small molecule agonists, cell-based qHTS assay (AID 1963593).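 Note: CHO cells stably overexpressing human ADRB2.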 An outline of the steps:
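CHO cells stably over-expressing ADRB2 were plated overnight at 37C, then dosed with compounds plus a stimulation mix containing 100uM IBMX and 25uM Ro-20-1724 for 0.5hr at room temperature. cAMP was measured by HTRF competition, 1hr.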

Test [17] in a line: cAMP Responsive Elements (CRE) small molecule agonists, cell-based qHTS assay (AID 1963590). Summed up:
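CRE-bla HEK 293T cells, 2,000/well in DMEM with 10% dialyzed FBS and 25 mM HEPES, pre-incubated 18 h at 37 C, then exposed to compound 3 h at 37 C. Beta-lactamase reporter read with LiveBLAzer B/G FRET substrate after 2 h at room temperature.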

Test [18] in a line: p53 small molecule agonists, cell-based qHTS assay with human liver microsomes (AID 1963577).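 Note: p53 response element beta-lactamase reporter cells with liver microsomes plus NADPH.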 An outline of the steps: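 Steps: plate p53RE-bla cells, incubate 5 h at 37 C; add compound in DMSO; add microsomes (0.5 mg/mL final) and NADPH (0.5 mg/mL final); incubate 16 h at 37 C; add LiveBLAzer, 2 h RT; read fluorescence.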
Test [19] can be described thus: p53 small molecule agonists, cell-based qHTS assay (AID 1963582; active = well fitted activation curve with a large enough effect in the signal ratio in the repeat runs, not every such curve was filed as active; the % refers to the signal ratio). An outline of the steps: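 p53RE-bla reporter cells, compounds added in DMSO after 5 h plating, incubated 16 h at 37 C. Beta-lactamase read via 2 h room-temperature LiveBLAzer B/G FRET substrate, fluorescence intensity.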
Test [20] addresses 5-hydroxytryptamine receptor 2A (Homo sapiens) (UniProt P28223). Description: 5-hydroxytryptamine receptor 2A (HTR2A) small molecule antagonists, cell-based qHTS assay (AID 1963586). Note: nearly all actives have a fitted effect of over 45% in size. Note: potency is the fitted concentration of half-maximal effect. An outline of the steps:
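Antagonist-mode intracellular calcium assay: DOI (4 nM) added after 5 min compound pre-incubation at room temperature to dye-loaded HTR2A-CHO cells. Fluorescence followed for 3 min, sampled every second.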

Structures are written as SMILES. Records with an inconclusive call do not appear. Active and inactive are the calls of the source. Unless noted, calls come from the whole dose curve.

Sequence of Gonadotropin-releasing hormone receptor (Homo sapiens) (P30968 whole entry, looked up): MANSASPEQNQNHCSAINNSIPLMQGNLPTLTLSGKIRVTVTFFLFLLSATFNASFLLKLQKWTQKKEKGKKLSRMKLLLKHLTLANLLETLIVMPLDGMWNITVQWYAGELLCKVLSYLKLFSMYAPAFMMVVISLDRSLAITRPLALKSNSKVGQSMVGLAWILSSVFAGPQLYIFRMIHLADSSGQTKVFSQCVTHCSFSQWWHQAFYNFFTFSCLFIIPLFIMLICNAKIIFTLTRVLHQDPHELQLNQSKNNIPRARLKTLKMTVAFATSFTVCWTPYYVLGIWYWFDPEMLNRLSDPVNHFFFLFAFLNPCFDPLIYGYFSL
Sequence of Muscarinic acetylcholine receptor M1 (Homo sapiens) (P11229 whole entry, looked up): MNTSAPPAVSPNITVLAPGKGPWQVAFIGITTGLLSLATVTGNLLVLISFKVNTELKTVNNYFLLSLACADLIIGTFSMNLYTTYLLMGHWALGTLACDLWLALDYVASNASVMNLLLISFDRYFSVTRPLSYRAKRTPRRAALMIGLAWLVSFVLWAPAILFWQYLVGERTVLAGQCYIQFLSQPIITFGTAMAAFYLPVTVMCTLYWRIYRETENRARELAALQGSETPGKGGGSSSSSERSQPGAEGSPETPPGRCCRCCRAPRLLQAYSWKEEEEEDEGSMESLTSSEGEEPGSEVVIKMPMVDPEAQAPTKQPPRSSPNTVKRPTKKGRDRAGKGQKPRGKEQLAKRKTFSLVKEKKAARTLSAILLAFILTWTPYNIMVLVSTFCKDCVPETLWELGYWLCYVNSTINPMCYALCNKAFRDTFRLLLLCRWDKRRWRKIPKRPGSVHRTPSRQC
Sequence of D(2) dopamine receptor (Homo sapiens) (P14416 whole entry, looked up): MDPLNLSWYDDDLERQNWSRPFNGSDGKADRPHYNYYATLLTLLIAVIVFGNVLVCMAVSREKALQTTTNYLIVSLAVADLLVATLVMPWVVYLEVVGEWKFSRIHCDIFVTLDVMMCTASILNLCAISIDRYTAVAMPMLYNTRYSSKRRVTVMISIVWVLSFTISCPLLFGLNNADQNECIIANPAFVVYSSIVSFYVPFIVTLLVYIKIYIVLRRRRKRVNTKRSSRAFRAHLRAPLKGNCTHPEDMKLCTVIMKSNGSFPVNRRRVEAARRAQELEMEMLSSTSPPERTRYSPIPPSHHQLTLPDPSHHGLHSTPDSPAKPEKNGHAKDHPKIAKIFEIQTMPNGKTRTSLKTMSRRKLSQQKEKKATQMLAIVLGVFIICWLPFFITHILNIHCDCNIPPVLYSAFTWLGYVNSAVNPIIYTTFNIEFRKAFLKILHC
Sequence of KiSS-1 receptor (Homo sapiens) (Q969F8 whole entry, looked up): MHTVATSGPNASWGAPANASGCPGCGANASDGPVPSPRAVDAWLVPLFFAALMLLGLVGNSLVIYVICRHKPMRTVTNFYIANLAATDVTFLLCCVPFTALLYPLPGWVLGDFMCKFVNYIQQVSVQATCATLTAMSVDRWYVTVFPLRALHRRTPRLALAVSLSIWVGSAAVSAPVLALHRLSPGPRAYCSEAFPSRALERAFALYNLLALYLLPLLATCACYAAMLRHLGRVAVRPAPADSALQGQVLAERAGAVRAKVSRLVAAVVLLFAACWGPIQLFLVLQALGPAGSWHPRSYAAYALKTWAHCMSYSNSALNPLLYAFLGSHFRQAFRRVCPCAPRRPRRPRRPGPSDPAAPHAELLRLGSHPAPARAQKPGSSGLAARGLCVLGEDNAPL
Sequence of Beta-2 adrenergic receptor (Homo sapiens) (P07550 whole entry, looked up): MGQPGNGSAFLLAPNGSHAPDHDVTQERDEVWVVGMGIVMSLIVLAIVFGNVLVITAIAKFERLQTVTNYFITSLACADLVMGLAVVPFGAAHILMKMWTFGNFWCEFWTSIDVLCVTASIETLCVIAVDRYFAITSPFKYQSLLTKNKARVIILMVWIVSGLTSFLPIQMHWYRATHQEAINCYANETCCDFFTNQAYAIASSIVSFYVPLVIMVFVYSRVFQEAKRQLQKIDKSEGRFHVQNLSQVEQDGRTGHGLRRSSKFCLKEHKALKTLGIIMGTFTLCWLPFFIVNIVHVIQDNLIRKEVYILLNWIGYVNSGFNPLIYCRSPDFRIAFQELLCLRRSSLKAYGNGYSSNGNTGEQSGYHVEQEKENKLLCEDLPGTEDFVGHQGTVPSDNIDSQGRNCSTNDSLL
Sequence of 5-hydroxytryptamine receptor 2A (Homo sapiens) (P28223 whole entry, looked up): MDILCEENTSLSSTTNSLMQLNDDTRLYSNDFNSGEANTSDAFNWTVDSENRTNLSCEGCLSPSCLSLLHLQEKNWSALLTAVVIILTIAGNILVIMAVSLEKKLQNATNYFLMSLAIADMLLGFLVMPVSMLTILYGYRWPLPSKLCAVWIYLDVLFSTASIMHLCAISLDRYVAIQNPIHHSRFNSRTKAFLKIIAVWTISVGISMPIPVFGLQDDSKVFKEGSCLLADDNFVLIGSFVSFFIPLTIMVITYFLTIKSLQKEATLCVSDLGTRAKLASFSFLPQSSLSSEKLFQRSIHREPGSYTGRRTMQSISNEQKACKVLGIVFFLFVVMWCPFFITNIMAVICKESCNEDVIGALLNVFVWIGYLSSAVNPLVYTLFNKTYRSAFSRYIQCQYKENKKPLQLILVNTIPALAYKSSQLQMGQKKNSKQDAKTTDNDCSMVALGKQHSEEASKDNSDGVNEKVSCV

Regarding `CCN(CC)C(C)C(=O)c1ccccc1` (stereo not given), the Potency entry in test [1], in test [2], in [3], in [4], in test [5] and in test [6] was “inactive” throughout. Besides, the Potency entry in test [7], in test [8], in test [9], in test [10], in [11] and in test [12] was “inactive” in each case. Also, the Potency entry in [13] is “inactive”.
Turning to `CCCOCC(=Nc1ccc(Cl)cc1C(F)(F)F)n1ccnc1`, the Potency in [1] is 27.3 µM (active). Moreover, the Potency entry in test [2], in test [3], in test [4], in test [14], in test [15] and in test [11] was “inactive” throughout. Moreover, the Potency result in test [16] is “inactive”.
Regarding `O=C(Cc1ccccc1)OCc1ccccc1`, the Potency result in test [1], in test [2], in test [3], in test [4], in [15] and in test [7] was “inactive” throughout. Moreover, the Potency entry in test [8], in test [9], in test [17], in test [10], in test [11] and in test [12] was “inactive” in each case. Besides, the Potency entry in test [13] was “inactive”.
Take `OC(c1ccc(Cl)cc1)(c1ccc(Cl)cc1)C(Cl)(Cl)Cl`: the Potency entry in test [1], in [2], in test [3], in test [18], in test [14] and in test [15] was “inactive” each time. The Potency entry in [5], in test [6], in test [19], in test [20], in [7] and in test [9] was “inactive” in each case. The Potency in test [8] is 26.5 µM (active).
With `Oc1c(Cl)c(Cl)cc(Cl)c1Cl`, the Potency entry in test [1], in test [2], in [3], in test [4], in test [14] and in [5] was “inactive” each time. The Potency result in test [6], in test [20], in [7], in test [8], in [9] and in test [11] was “inactive” throughout. Further, the Potency entry in test [16], in [12] and in test [13] was “inactive” throughout.
On to `O=[N+]([O-])c1cc(C(F)(F)F)cc([N+](=O)[O-])c1Cl`, for which the Potency entry in [1], in [2], in test [3], in test [4], in [15] and in test [5] was “inactive” in each case. In addition, the Potency result in [20], in test [7], in test [8], in [10], in [12] and in test [13] was “inactive” throughout.
As to `CC(Cc1ccc2c(c1)OCO2)NO` (stereo not given), the Potency result in [1], in [2], in [3], in test [4], in test [14] and in test [15] was “inactive” throughout. The Potency result in test [6], in test [19], in test [8], in test [9], in test [17] and in [10] was “inactive” each time. Also, the Potency result in test [11], in [16], in test [12] and in test [13] was “inactive” each time. Moreover, the results for the Potency in test [20] and in test [7] were 0.91 µM (active) and 1.33 µM (active), respectively.
As for `c1cc2ccc3cccc4ccc(c1)c2c34`, the Potency result in test [1], in [2], in test [3], in test [4], in test [20] and in [7] was “inactive” in each case. The Potency entry in [8] is “inactive”.
Regarding `O=[N+]([O-])c1ccc(F)c([N+](=O)[O-])c1`, the Potency result in test [1], in test [2], in [3], in test [4], in [5] and in [6] was “inactive” throughout. Besides, the Potency entry in test [7], in test [8] and in test [9] was “inactive” in each case.
As for `CCOP(=S)(OCC)Oc1cc(Cl)c(Br)cc1Cl`, the Potency in [1] is 61.1 µM (active). The Potency result in test [2], in test [3], in test [4], in test [5], in test [6] and in [20] was “inactive” throughout. Further, the Potency result in [7], in [8], in test [11], in test [12] and in [13] was “inactive” throughout.
